Bioassay records from PubChem.
Only some compounds are listed: those with a hit (about 27% of all), similar ones and a draw of the others.
CYP2C9 inhib: inhibitors of human CYP2C9; P11712; CYP2C9 Supersomes, luciferin-H conversion, luminescence; actives 20% (n = 96,000); inhibition, % at 5 µM;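 active = blocking of liver enzyme CYP2C9 beyond about 50% at 5 µM, limit read from the data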
CYP2C19 inhib: blocks human cytochrome P450 2C19; P33261; CYP2C19 Supersomes, luciferin-H EGE luminescence, 30 min; inhibition, % at 5 µM; actives 21% (n = 96,000);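 active = CYP2C19 inhibition above a set limit at 5 µM in the primary screen, cut at about 50% in these data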
sEH act: soluble epoxide hydrolase (human) activation; P34913; purified human sEH enzymatic activity, activator screen; activation, % at 2 µM; actives 0.04% (n = 91,000); AID 717; in the data active = activation above about 37%
Target sequence (P34913 whole entry, looked up): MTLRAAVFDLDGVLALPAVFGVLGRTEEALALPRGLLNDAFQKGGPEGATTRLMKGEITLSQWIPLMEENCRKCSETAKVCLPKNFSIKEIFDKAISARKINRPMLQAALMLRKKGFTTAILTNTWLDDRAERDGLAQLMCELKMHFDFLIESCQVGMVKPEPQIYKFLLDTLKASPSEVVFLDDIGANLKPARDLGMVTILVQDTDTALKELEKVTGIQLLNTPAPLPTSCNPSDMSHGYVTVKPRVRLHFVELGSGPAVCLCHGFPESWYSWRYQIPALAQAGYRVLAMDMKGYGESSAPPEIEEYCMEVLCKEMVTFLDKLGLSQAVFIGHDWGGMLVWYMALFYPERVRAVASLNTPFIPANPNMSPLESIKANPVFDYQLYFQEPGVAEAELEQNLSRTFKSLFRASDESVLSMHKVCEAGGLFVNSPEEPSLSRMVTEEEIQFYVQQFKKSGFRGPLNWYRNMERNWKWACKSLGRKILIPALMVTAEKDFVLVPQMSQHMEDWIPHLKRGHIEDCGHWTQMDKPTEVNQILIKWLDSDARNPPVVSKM
CYP2C9 activ: increases human cytochrome P450 2C9 activity; activation factor at 5 µM; AID 1024; actives 1.4% (n = 96,000); recombinant CYP2C9, luciferin-H conversion, luminescence; stronger effect = higher value; factor 1 = untreated enzyme, 0 = blocked;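 active = activation factor of 2 or more for CYP2C9 at a 5 µM dose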
CYP2C19 activ: cytochrome P450 2C19 (human) activation; recombinant CYP2C19, luciferin-H EGE luminescence; stronger effect = higher value; 0 = fully inhibited enzyme, 1 = untreated enzyme; activation factor at 5 µM; 96,000 tested, under 10 active; AID 1025;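 active = activation factor of at least 2 at 5 µM in the primary screen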
sEH inh: inhibitors of human soluble epoxide hydrolase; recombinant human sEH enzymatic activity assay; inhibition, % at 2 µM; AID 707; actives 0.34% (n = 91,000); in the data active = inhibition above about 80%
Numbers stand for hits; n = inactive; x = no result shown.

SMILES	CYP2C9 inhib	CYP2C19 inhib	sEH act	CYP2C9 activ	CYP2C19 activ	sEH inh
COc1ccc(C)cc1S(=O)(=O)N(C)CC(=O)Nc1ccccc1	89.8	91.3	n	n	n	n
Cc1cc(C)c(C(N)=O)c(NCCc2ccccc2)n1	n	56.2	n	n	n	n
COc1ccc(S(=O)(=O)N(C)CC(=O)N2CCC(C(N)=O)CC2)cc1Cl	n	n	x	2	n	x
COc1ccccc1NC(=O)COc1ccc(Br)cc1CO	n	55	n	n	n	n
COc1ccccc1N1CCN(C(=O)c2ccc(S(=O)(=O)N3CCCCCC3)cc2)CC1	71.4	52.4	n	n	n	n
CCOc1ccc(N(CC(=O)NC(C)CC)S(C)(=O)=O)cc1 (stereo not given)	n	64.8	n	n	n	n
COc1ccc(N2CCN(C(=O)CSc3nnc(CNc4ccccc4)o3)CC2)cc1	x	x	n	x	x	n
CCC(C)c1ccc(OCC(=O)Nc2ccc(Cl)cn2)cc1 (stereo not given)	n	n	n	n	n	n
O=C(COC(=O)CC1CC2CCC1C2)NC(=O)NCc1ccco1 (stereo not given)	70	63	n	n	n	n
CC(C)CCSc1nc2c(c(=O)[nH]c(=O)n2C)n1CCCc1ccccc1	n	n	n	n	n	n
CCOC(=O)C(C)Sc1nc(-c2ccc(OC)cc2)nc2c1c(=O)n(C)c(=O)n2C (stereo not given)	n	n	x	n	n	x
CCOC(=O)/C(=N\Nc1ccc(OC)cc1)c1csc(Nc2ccccc2)n1	n	n	n	n	n	n
COc1ccc(NC(=O)CSc2ncc(-c3ccc(F)cc3)n2Cc2ccco2)cc1	x	x	n	x	x	n
CC(=O)c1cccc(S(=O)(=O)N(CCCO)Cc2cc3ccc(C)cc3[nH]c2=O)c1	70.9	n	n	n	n	n
CC(C)(C)NC(=O)c1ccc2c(c1)N(CC(=O)N1CCN(c3ccccc3F)CC1)C(=O)C(C)(C)O2	n	n	x	n	n	x
O=c1[nH]c(CSc2nnc(NCCCN3CCOCC3)s2)nc2cc(Cl)ccc12	n	n	n	n	n	n
Cc1sc(NC(=O)C2CC=CCC2C(=O)O)c(C(=O)OC(C)C)c1C (stereo not given)	54	n	n	n	n	n
CCOc1ccc(-c2csc(N)c2C(=O)OC)cc1	71	66	n	n	n	n
COc1cc(NC(=O)c2ccc3c(c2)OCO3)c2ncccc2c1	x	x	n	x	x	n
Cc1nn(C)cc1CN(C)C(=O)c1sc2cccc(Cl)c2c1Cl	n	97	x	2	n	x
Cc1ccc(NC(=O)Cc2nnc(SCC(=O)c3ccc(Br)cc3)n2C)cc1	n	n	n	n	n	n
O=C(Cc1ccc(Cl)cc1)NCCCn1ccnc1	87.9	98.1	n	n	n	n
Cc1ccc2cc(CN(CC(C)C)C(=O)C3CCCO3)c(=O)[nH]c2c1 (stereo not given)	n	n	n	n	n	n
COc1cccc(OC)c1OCCN(C)C	n	n	n	n	n	n
Cc1ccccc1Cn1cccc1/C=C1/C(=N)N2C=CSC2=NC1=O	85	n	n	n	n	n
SMILES	CYP2C9 inhib	CYP2C19 inhib	sEH act	CYP2C9 activ	CYP2C19 activ	sEH inh
O=C1CC(c2ccc(S(=O)(=O)NC3CC3)cc2)CN1 (stereo not given)	n	n	n	n	n	n
Cc1cc2nc(-c3ccc(SCC(=O)N4CCc5ccccc54)nc3)[nH]c2cc1C	n	n	n	n	n	85
Cc1ccccc1CN1CCN(S(C)(=O)=O)CC1	x	x	n	x	x	n
Cc1nc([N+](=O)[O-])c(Br)n1CC(=O)c1ccc(Cl)cc1	66.0	n	n	n	n	n
CC(=O)NC(Cc1c[nH]c2ccccc12)C(=O)NCc1ccc2c(c1)OCO2 (stereo not given)	n	n	n	n	n	n
O=S(=O)(NC1CCCCC1)c1cccc(-c2nnc(-c3ccccc3)o2)c1	84	n	n	n	n	n
O=C(NCCC1=CCCCC1)C1CCCN(S(=O)(=O)c2ccc(F)cc2)C1 (stereo not given)	n	n	n	n	n	n
Cc1onc(-c2ccccc2Cl)c1C(=O)Nc1nnc(Cc2ccc(Cl)cc2)s1	88	n	n	n	n	n
NC(=O)N1CCN(C(=O)c2ccco2)CC1	n	n	n	n	n	n
CCOC(=O)Cn1c(-c2cccnc2Cl)nc2cc(Cl)c(Cl)cc21	n	n	n	n	n	n
CCCC(=O)Nc1ccccc1-c1nnc(SC)[nH]c1=O	n	n	n	n	n	n
Cc1c(Cl)cccc1N1CC(C(=O)Nc2nccs2)CC1=O (stereo not given)	n	n	x	n	n	x
CCOC(=O)CSc1nnc(CNC(=O)c2ccc(S(=O)(=O)N3CCCC3)cc2)n1C	n	n	n	n	n	n
C=CCN1CCN(C(c2cc(OC)ccc2OC)c2nnnn2CC2CCCO2)CC1 (stereo not given)	n	n	n	n	n	n
CCOC(=O)CCc1c(C)c2ccc(OC(C)C(=O)OCC)c(C)c2oc1=O (stereo not given)	n	n	n	n	n	n
CCOC(=O)c1nnn(CC(=O)Nc2cccc(OC)c2)c1C(=O)OCC	59	n	n	n	n	n
CNc1nc(SCc2ccccc2Cl)nc2c1CCCC2	90	98	x	n	n	x
C=CCN(CC=C)C(=S)NC(=O)c1ccc(OC)c(Br)c1	n	74	n	n	n	n
CCCCN(CCCC)CCNC(=O)Cc1nc2c(c(=O)[nH]c(=O)n2C)n1C	n	n	n	n	n	n
Cn1c(CNc2nc3ccccc3n2C)nc2ccccc21	n	69.7	x	n	n	x
CN(CC(=O)Nc1cccc2c1CCCC2)S(=O)(=O)c1ccccc1	n	n	n	2.3	n	n
CCOC(=O)c1cnn(-c2nc(SC)nc3sc4c(c23)CCCC4)c1N	63	n	n	n	n	n
CCOc1ccc(CCNC(=O)C2CCC(=O)N2CCc2ccccc2)cc1OCC (stereo not given)	68	n	n	n	n	n
CC1CCN(S(=O)(=O)c2ccc(C(=O)NCc3ccc4c(c3)OCO4)cc2)CC1	n	n	n	n	n	n
CCN(CC)S(=O)(=O)c1cc(C(=O)O)ccc1Cl	n	n	n	n	n	n
SMILES	CYP2C9 inhib	CYP2C19 inhib	sEH act	CYP2C9 activ	CYP2C19 activ	sEH inh
Cc1oc(C(=O)O)cc1COc1ccc2c3c(c(=O)oc2c1)CCC3	n	n	n	n	n	n
O=C1CC(Nc2ccc(N3CCOCC3)cc2)C(=O)N1CCc1ccccc1 (stereo not given)	n	n	n	n	n	n
CCCCNC(=S)NNC(=O)c1cccnc1	x	x	n	x	x	n
C=C(C)c1ccc(C(C)(C)NC(=O)N(Cc2ccccc2)Cc2ccco2)cc1	n	n	n	n	n	n
COc1ccc(-c2cc(C(=O)N3CCc4ccccc4C3)no2)cc1OC	n	n	n	n	n	n
CCCNC(=O)NC(=O)COC(=O)c1ccc(OC)c(S(=O)(=O)N2CCCc3ccccc32)c1	95	n	n	n	n	n
CCCCCC(C)n1[nH]c(=O)c2c(C)cc(C)nc21 (stereo not given)	66	98	x	n	n	x
CCc1nnc(NC(=O)c2cc(-c3ccccc3)nn2-c2ccccc2)s1	n	n	x	n	n	x
